Laboratory results: PubChem BioAssay AID1159580 (chemical genetic matrix, 2015)
“And” between values parts separate entries of the source, which are not always exact repeats. Equal entries are not always repeated. The whole screen tested about 5,500 compounds, of which about 2,000 (36%) were called active. Another 18% or so got no clear call; they are omitted. Rule as the data show it: active = normalized growth mostly below about 0.91 (no sharp cut-off); inconclusive = no clear call, values can overlap the other calls; inactive = mostly above about 0.92. This is one part of the list.

Experiment: chemical genetic growth profiling, strain panel (AID 1159580);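 also: tested at 20 µM; growth read once vehicle control cultures reached saturation at 30 °C; 1 = growth at the plate median or of vehicle wells; lower values mean less growth of the strain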
Conditions: growth OD
[1] = S. cerevisiae deletion strains, locus YPL241C, strain CIN2, hits give low values

Measured: normalized growth

Oc1c(Cl)c(Cl)c(Cl)c(Cl)c1Cl
active: S. cerevisiae deletion strains, locus YAL013W, strain DEP1, hits give low values 0.885 | S. cerevisiae deletion strains, locus YBR021W, strain FUR4, hits give low values 0.636 | S. cerevisiae deletion strains, locus YBR229C, strain ROT2, hits give low values 0.845 | S. cerevisiae deletion strains, locus YCL029C, strain bik1, hits give low values 0.672 | S. cerevisiae deletion strains, locus YDL035C, strain GPR1, hits give low values 0.834 | S. cerevisiae deletion strains, locus YDL074C, strain BRE1, hits give low values 0.704 | S. cerevisiae deletion strains, locus YDL101C, strain DUN1, hits give low values 0.885 | S. cerevisiae deletion strains, locus YDL134C, strain PPH21, hits give low values 0.816 | S. cerevisiae deletion strains, locus YDL185W, strain tfp1, hits give low values 0.176 | S. cerevisiae deletion strains, locus YDL192W, strain arf1, hits give low values 0.811 | S. cerevisiae deletion strains, locus YDR101C, strain arx1, hits give low values 0.758 | S. cerevisiae deletion strains, locus YDR150W, strain NUM1, hits give low values 0.786 | S. cerevisiae deletion strains, locus YDR162C, strain NBP2, hits give low values 0.607 | S. cerevisiae deletion strains, locus YDR318W, strain mcm21, hits give low values 0.686 | S. cerevisiae deletion strains, locus YDR388W, hits give low values 0.763 | S. cerevisiae deletion strains, locus YDR502C, strain sam2, hits give low values 0.73 | S. cerevisiae deletion strains, locus YEL061C, strain CIN8, hits give low values 0.819 | S. cerevisiae deletion strains, locus YER110C, hits give low values 0.383 | S. cerevisiae deletion strains, locus YER155C, strain BEM2, hits give low values 0.669 | S. cerevisiae deletion strains, locus YER167W, strain BCK2, hits give low values 0.659 | S. cerevisiae deletion strains, locus YGL078C, strain dbp3, hits give low values 0.759 | S. cerevisiae deletion strains, locus YGL086W, strain mad1, hits give low values 0.772 | S. cerevisiae deletion strains, locus YGL248W, strain PDE1, hits give low values 0.818 | S. cerevisiae deletion strains, locus YGR078C, strain PAC10, hits give low values 0.745 | S. cerevisiae deletion strains, locus YGR135W, strain pre9, hits give low values 0.732 | S. cerevisiae deletion strains, locus YGR229C, strain SMI1, hits give low values 0.594 | S. cerevisiae deletion strains, locus YGR252W, strain gcn5, hits give low values 0.637 | S. cerevisiae deletion strains, locus YHR030C, strain SLT2, hits give low values 0.792 and 0.128 | S. cerevisiae deletion strains, locus YHR079C, strain IRE1 (second series), hits give low values 0.659 | S. cerevisiae deletion strains, locus YHR079C, strain IRE1, hits give low values 0.111 | S. cerevisiae deletion strains, locus YHR094C, strain hxt1, hits give low values 0.75 | S. cerevisiae deletion strains, locus YHR129C, strain ARP1, hits give low values 0.775 | S. cerevisiae deletion strains, locus YHR200W, strain rpn10, hits give low values 0.755 | S. cerevisiae deletion strains, locus YIL066C, strain RNR3, hits give low values 0.71 | S. cerevisiae deletion strains, locus YIL125W, strain kgd1, hits give low values 0.463 | S. cerevisiae deletion strains, locus YIR030C, strain dcg1, hits give low values 0.688 | S. cerevisiae deletion strains, locus YJL095W, strain BCK1, hits give low values 0.635 and 0.181 | S. cerevisiae deletion strains, locus YJL134W, strain LCB3, hits give low values 0.835 | S. cerevisiae deletion strains, locus YJL168C, strain set2, hits give low values 0.757 | S. cerevisiae deletion strains, locus YJL187C, strain SWE1 (second series), hits give low values 0.818 | S. cerevisiae deletion strains, locus YJR043C, strain POL32, hits give low values 0.716 | S. cerevisiae deletion strains, locus YJR066W, strain TOR1, hits give low values 0.00405 | S. cerevisiae deletion strains, locus YJR075W, strain HOC1, hits give low values 0.71 | S. cerevisiae deletion strains, locus YKL009W, strain mrt4, hits give low values 0.569 | S. cerevisiae deletion strains, locus YKL068W, hits give low values 0.759 | S. cerevisiae deletion strains, locus YKL085W, strain MDH1 (second series), hits give low values 0.647 | S. cerevisiae deletion strains, locus YKL085W, strain MDH1, hits give low values 0.647 | S. cerevisiae deletion strains, locus YKL190W, strain CNB1, hits give low values 0.811 | S. cerevisiae deletion strains, locus YKR001C, strain vps1, hits give low values 0.3 | S. cerevisiae deletion strains, locus YLR039C, strain RIC1, hits give low values 0.332 | S. cerevisiae deletion strains, locus YLR058C, strain SHM2, hits give low values 0.801 | S. cerevisiae deletion strains, locus YLR102C, strain apc9, hits give low values 0.739 | S. cerevisiae deletion strains, locus YLR113W, strain HOG1, hits give low values 0.16 | S. cerevisiae deletion strains, locus YLR262C, strain YPT6, hits give low values 0.365 | S. cerevisiae deletion strains, locus YLR268W, strain sec22, hits give low values 0.718 | S. cerevisiae deletion strains, locus YLR330W, strain CHS5, hits give low values 0.778 | S. cerevisiae deletion strains, locus YLR342W, strain FKS1 (second series), hits give low values 0.743 | S. cerevisiae deletion strains, locus YLR371W, strain rom2, hits give low values 0.79 | S. cerevisiae deletion strains, locus YLR418C, strain cdc73, hits give low values 0.41 | S. cerevisiae deletion strains, locus YML016C, strain PPZ1, hits give low values 0.831 | S. cerevisiae deletion strains, locus YML032C, strain rad52, hits give low values 0.709 | S. cerevisiae deletion strains, locus YML124C, strain tub3, hits give low values 0.739 | S. cerevisiae deletion strains, locus YMR078C, strain ctf18, hits give low values 0.554 | S. cerevisiae deletion strains, locus YMR223W, strain ubp8, hits give low values 0.73 | S. cerevisiae deletion strains, locus YMR263W, strain SAP30, hits give low values 0.773 | S. cerevisiae deletion strains, locus YMR307W, strain GAS1, hits give low values 0.391 | S. cerevisiae deletion strains, locus YNL067W, strain RPL9B, hits give low values 0.791 | S. cerevisiae deletion strains, locus YNL153C, strain GIM3, hits give low values 0.85 | S. cerevisiae deletion strains, locus YNL183C, strain NPR1, hits give low values -0.00166 | S. cerevisiae deletion strains, locus YNL233W, strain BNI4, hits give low values 0.782 | S. cerevisiae deletion strains, locus YNL250W, strain rad50, hits give low values 0.585 | S. cerevisiae deletion strains, locus YNL271C, strain bni1, hits give low values 0.7 | S. cerevisiae deletion strains, locus YNL298W, strain CLA4, hits give low values 0.679 | S. cerevisiae deletion strains, locus YNL307C, strain MCK1, hits give low values 0.226 | S. cerevisiae deletion strains, locus YNL322C, strain KRE1, hits give low values 0.826 | S. cerevisiae deletion strains, locus YNR052C, strain pop2, hits give low values 0.802 | S. cerevisiae deletion strains, locus YOL147C, strain pex11, hits give low values 0.603 | S. cerevisiae deletion strains, locus YOR061W, strain CKA2, hits give low values 0.826 | S. cerevisiae deletion strains, locus YOR069W, strain VPS5, hits give low values 0.849 | S. cerevisiae deletion strains, locus YOR136W, strain idh2, hits give low values 0.828 | S. cerevisiae deletion strains, locus YOR144C, strain elg1, hits give low values 0.756 | S. cerevisiae deletion strains, locus YOR184W, strain ser1, hits give low values 0.584 | S. cerevisiae deletion strains, locus YOR231W, strain MKK1, hits give low values 0.106 | S. cerevisiae deletion strains, locus YOR316C, strain cot1, hits give low values 0.688 | S. cerevisiae deletion strains, locus YPL055C, strain LGE1, hits give low values 0.732 | [1] 0.819 | S. cerevisiae deletion strains, locus YPL256C, strain CLN2, hits give low values 0.113 | S. cerevisiae deletion strains, locus YPR119W, strain clb2, hits give low values 0.691 | S. cerevisiae deletion strains, locus YPR141C, strain kar3, hits give low values 0.724 | S. cerevisiae deletion strains, locus YPR163C, strain tif3, hits give low values 0.562 | S. cerevisiae deletion strains, locus YPR167C, strain met16, hits give low values 0.731 | S. cerevisiae deletion strains, strain wtn01, hits give low values 0.732 | S. cerevisiae strains, strain wild type, hits give low values 0.809
inactive: S. cerevisiae deletion strains, locus YIL073C, strain SPO22, hits give low values 0.801 | S. cerevisiae deletion strains, locus YNL128W, strain TEP1, hits give low values 0.878 | S. cerevisiae deletion strains, locus YOL006C, strain TOP1, hits give low values 0.739 | S. cerevisiae deletion strains, locus YOL012C, strain htz1 0.527

NC(=O)COc1c(F)cc(SCCNS(=O)(=O)c2ccccc2)cc1F
inactive: S. cerevisiae deletion strains, locus YAL040C, strain CLN3, hits give low values 1.03 | S. cerevisiae deletion strains, locus YCL061C, strain MRC1 (second series), hits give low values 1 | S. cerevisiae deletion strains, locus YDR363W, strain ESC2, hits give low values 0.968 | S. cerevisiae deletion strains, locus YER002W, strain NOP16, hits give low values 0.97 | S. cerevisiae deletion strains, locus YNL175C, strain NOP13, hits give low values 0.977 | S. cerevisiae deletion strains, locus YNL197C, strain WHI3, hits give low values 0.975 | S. cerevisiae deletion strains, locus YNL224C, strain SQS1, hits give low values 0.983 | S. cerevisiae deletion strains, locus YOR083W, strain WHI5 (second series), hits give low values 0.998 | [1] 0.996
